Source: PubChem BioAssay (Tox21)
Where “and” joins values, the source holds several entries; their conditions need not be identical. Equal entries are not always repeated. Records with an inconclusive call do not appear. Values without a mark were called inactive. Calls of active or inactive are those of the source. The call rests on the fitted dose curve; in most records, active means well fitted curve in the direction sought with a large enough effect in the repeat runs; inconclusive means weak or mixed curves; inactive means no such curve, though single readings can be large; an effect the other way counts as inactive or inconclusive.
On the % scale 0 is the no-effect control and ±100 the full control effect; potency means the concentration at half of the fitted maximal effect.

Tested on: not listed separately
Test: qHTS assay to identify small molecule antagonists of the estrogen related receptor (ERR) signaling pathway from Tox21 library - cell viability counter screen (AID 1224834); further: nearly all actives have a fitted effect of over 30% in size
Conditions: ERR reporter cells viability, CellTiter-Fluor, 17.5 h; series mostly up to 92.4 µM; viability change, negative = cytotoxic: at the top concentration
Method in brief: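 Fluorescence from CellTiter-Fluor gives the viability read-out, taken 30 min after reagent addition. Before that, ERR cells seeded 6 h earlier were incubated with compounds for 17.5 h at 37 C.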
In the case of C/C(=C(\CCOP(=O)(O)O)SC(=O)c1ccccc1)N(C=O)Cc1cnc(C)nc1N, the viability change, negative = cytotoxic is reported as 0.62% [at 8.39 µM].
With CC1=CC=C(C(C)C)CC1 the “viability change, negative = cytotoxic” value was 2.69%.
For CCC(C)O (stereo not given), the “viability change, negative = cytotoxic” value was 1.82%.
With C=C1C(=C/C=C2\CCC[C@]3(C)[C@@H]([C@H](C)/C=C/[C@@H](O)C4CC4)CC[C@@H]23)C[C@@H](O)C[C@@H]1O the Potency was 29.8 µM (active).
For COC(=O)c1ccc(I)cc1S(=O)(=O)NC(=O)Nc1nc(C)nc(OC)n1, the “viability change, negative = cytotoxic” value was 0.672%.
With Brc1c2ccccc2cc2ccccc12 the “viability change, negative = cytotoxic” value was 0.146%.
In the case of O[C@@H](COc1cccc2ncccc12)CN1CCN(C2c3ccccc3[C@@H]3[C@H](c4ccccc42)C3(F)F)CC1 (stereo not given in full), the Potency is reported as 9.44 µM (active).
In the case of CC(=O)NO, the “viability change, negative = cytotoxic” value is reported as 3.79% [at 42.5 µM].
With CCCC(=O)Nc1ccc(O)c(C(C)=O)c1 the “viability change, negative = cytotoxic” value was 6.97% [at 42.5 µM].
In the case of CCCCC(=O)OCC(=O)[C@H]1[C@H](C)C[C@H]2[C@@H]3C[C@H](F)C4=CC(=O)C=C[C@]4(C)[C@@]3(F)[C@@H](O)C[C@@]21C, the “viability change, negative = cytotoxic” value is reported as 1.76% [at 42.5 µM].
For CCN(CC)c1ccc(C(=C2C=CC(=[N+](CC)CC)C=C2)c2cc(S(=O)(=O)O)ccc2S(=O)(=O)[O-])cc1, the Potency was 29.8 µM (active).
In the case of O=[N+]([O-])c1cccc(S(=O)(=O)O)c1, the Potency is reported as 43.9 µM (active).
Brc1c2ccccc2c(Br)c2ccccc12 showed a viability change, negative = cytotoxic of -0.56% [at 8.39 µM].
In the case of CC1(c2ccccc2)OC(C(=O)O)=CC1=O (stereo not given), the “viability change, negative = cytotoxic” value is reported as 1.83% [at 42.5 µM].
Work on CN(C)c1ccc(/C=C/c2ccc([N+](=O)[O-])cc2)cc1 yielded a viability change, negative = cytotoxic of 1.01% [at 8.39 µM].
In the case of Cc1cccc(Nc2ccccc2)c1, the “viability change, negative = cytotoxic” value is reported as -5.6%.
With CCCn1cnc2c1c(=O)n(CCCCC(C)=O)c(=O)n2C the “viability change, negative = cytotoxic” value was 2.02% [at 42.5 µM].
For CCCCCCc1ccc(-c2ccc(C#N)cc2)cc1, the “viability change, negative = cytotoxic” value was 1.87%.
For CN(C)CCN(Cc1ccccc1)c1ccccn1, the “viability change, negative = cytotoxic” value was -9.19% [at 42.5 µM].
For C#Cc1cccc(Nc2ncnc3cc(OCCOC)c(OCCOC)cc23)c1, the Potency was 8.41 µM (active).
For C[C@H]1C[C@H]2[C@@H]3CCC4=CC(=O)C=C[C@]4(C)[C@@]3(Cl)[C@@H](O)C[C@]2(C)[C@@]1(O)C(=O)CO, the “viability change, negative = cytotoxic” value was -11.7% [at 42.5 µM].
With NCCCN1CCOCC1 the “viability change, negative = cytotoxic” value was 0.489%.
In the case of C#CCN(C)CCCOc1ccc(Cl)cc1Cl, the “viability change, negative = cytotoxic” value is reported as -1.32% [at 42.5 µM].
In the case of COc1cc(C(=O)OCCCN2CCCN(CCCOC(=O)c3cc(OC)c(OC)c(OC)c3)CC2)cc(OC)c1OC, the Potency is reported as 23.7 µM (active).
With CCCCCCCCCCCCN1CCCCCC1=O the “viability change, negative = cytotoxic” value was -12.2%.
For COc1cc(Cl)ccc1Oc1ccc(Cl)cc1Cl, the “viability change, negative = cytotoxic” value was 1.56%.
For C=CC(=O)OCCOCCOCCOCCOC(=O)C=C, the Potency was 30.8 µM (active) and 24.1 µM (active).
For OC(CN1CCC(Cc2ccc(F)cc2)CC1)c1ccc(Cl)cc1 (stereo not given), the “viability change, negative = cytotoxic” value was 0.0667% [at 42.5 µM].
For Nc1ncn([C@H]2C[C@H](O)[C@@H](CO)O2)c(=O)n1, the “viability change, negative = cytotoxic” value was 4% [at 42.5 µM].
With CCCCC(CC)COC(=O)CCCCCCCCC(=O)OCC(CC)CCCC (stereo not given) the “viability change, negative = cytotoxic” value was -1.28%.
In the case of CCN(CC)c1ccc2c(-c3ccccc3C(=O)O)c3ccc(=[N+](CC)CC)cc-3oc2c1, the Potency is reported as 7.7 µM (active).
With S=C([S-])NCCNC(=S)[S-].[Mn+2] the “viability change, negative = cytotoxic” value was -13.3%.
In the case of Cc1nn(C)c(Oc2ccccc2)c1/C=N/OCc1ccc(C(=O)OC(C)(C)C)cc1, the “viability change, negative = cytotoxic” value is reported as -14.5%.
In the case of CCCCCCOC(=O)NC(=N)c1ccc(NCc2nc3cc(C(=O)N(CCC(=O)OCC)c4ccccn4)ccc3n2C)cc1, the Potency is reported as 29.8 µM (active).
For CCc1cc(C2=C(C(=O)O)N(c3ccccc3C(F)(F)F)S(=O)(=O)c3ccccc32)cc2c1OCO2, the Potency was 7.61 µM (active).

Molecular target: Luciferin 4-monooxygenase (Photinus pyralis) (UniProt P08659)
Sequence (P08659 whole entry, looked up): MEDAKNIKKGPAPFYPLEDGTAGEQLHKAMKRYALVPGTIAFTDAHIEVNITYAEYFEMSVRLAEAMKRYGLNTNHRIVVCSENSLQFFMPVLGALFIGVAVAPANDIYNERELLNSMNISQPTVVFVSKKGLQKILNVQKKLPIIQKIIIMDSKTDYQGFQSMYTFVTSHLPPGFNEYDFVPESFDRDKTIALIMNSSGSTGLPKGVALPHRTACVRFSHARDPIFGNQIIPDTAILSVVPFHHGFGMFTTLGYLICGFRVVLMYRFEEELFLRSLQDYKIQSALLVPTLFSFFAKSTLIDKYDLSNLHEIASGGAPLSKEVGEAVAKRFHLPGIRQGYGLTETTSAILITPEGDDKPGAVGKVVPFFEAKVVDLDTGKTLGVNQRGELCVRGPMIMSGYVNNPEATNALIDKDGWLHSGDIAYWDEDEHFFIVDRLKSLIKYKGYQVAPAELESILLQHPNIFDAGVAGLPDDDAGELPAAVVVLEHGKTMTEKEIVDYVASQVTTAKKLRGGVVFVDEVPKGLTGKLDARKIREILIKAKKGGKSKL
Test: qHTS assay to identify small molecule inhibitors of firefly luciferase (AID 1224835); further: nearly all actives have a fitted effect of over 25% in size
Conditions: purified P. pyralis luciferase, luminescence inhibition; series mostly up to 115 µM; activity change, negative = inhibition: at the top concentration
Method in brief: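 Quantitative HTS format; KM concentrations of both substrates. Purified P. pyralis FLuc activity quantified from luminescence images.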
For C/C(=C(\CCOP(=O)(O)O)SC(=O)c1ccccc1)N(C=O)Cc1cnc(C)nc1N, the activity change, negative = inhibition was 0.277% [at 10.5 µM].
In the case of O[C@@H](COc1cccc2ncccc12)CN1CCN(C2c3ccccc3[C@@H]3[C@H](c4ccccc42)C3(F)F)CC1 (stereo not given in full), the “activity change, negative = inhibition” value is reported as -2.76% [at 52.9 µM].
With CCN(CC)c1ccc(C(=C2C=CC(=[N+](CC)CC)C=C2)c2cc(S(=O)(=O)O)ccc2S(=O)(=O)[O-])cc1 the Potency was 12.3 µM (active).
In the case of O=[N+]([O-])c1cccc(S(=O)(=O)O)c1, the “activity change, negative = inhibition” value is reported as -0.719%.
With CN(C)CCN(Cc1ccccc1)c1ccccn1 the “activity change, negative = inhibition” value was -1.93% [at 52.9 µM].
For C[C@H]1C[C@H]2[C@@H]3CCC4=CC(=O)C=C[C@]4(C)[C@@]3(Cl)[C@@H](O)C[C@]2(C)[C@@]1(O)C(=O)CO, the “activity change, negative = inhibition” value was 5.26% [at 52.9 µM].
With COc1cc(C(=O)OCCCN2CCCN(CCCOC(=O)c3cc(OC)c(OC)c(OC)c3)CC2)cc(OC)c1OC the “activity change, negative = inhibition” value was 0.575% [at 52.9 µM].
In the case of OC(CN1CCC(Cc2ccc(F)cc2)CC1)c1ccc(Cl)cc1 (stereo not given), the “activity change, negative = inhibition” value is reported as -0.0229% [at 52.9 µM].
With S=C([S-])NCCNC(=S)[S-].[Mn+2] the Potency was 12.6 µM (active).
In the case of Cc1nn(C)c(Oc2ccccc2)c1/C=N/OCc1ccc(C(=O)OC(C)(C)C)cc1, the “activity change, negative = inhibition” value is reported as -6.19%.
For CCc1cc(C2=C(C(=O)O)N(c3ccccc3C(F)(F)F)S(=O)(=O)c3ccccc32)cc2c1OCO2, the “activity change, negative = inhibition” value was 5.39%.

Tested on: not listed separately
Test: qHTS assay to identify small molecule agonists of the constitutive androstane receptor (CAR) signaling pathway - cell viability counter screen (AID 1224836); further: nearly all actives have a fitted effect of over 45% in size
Conditions: HepG2-CYP2B6-hCAR viability, CellTiter-Fluor, 23 h, PK11195 added to every well; series mostly up to 92.4 µM; viability change, negative = cytotoxic: at the top concentration
Method in brief: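 HepG2 cells stably carrying hCAR and a CYP2B6-2.2kb reporter; 15-concentration compounds plus PK11195 (final 0.75 uM), 23 hr at 37 C/5% CO2. Viability read by CellTiter-Fluor fluorescence.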
In the case of CC1=CC=C(C(C)C)CC1, the “viability change, negative = cytotoxic” value is reported as 4.84%.
For CCC(C)O (stereo not given), the “viability change, negative = cytotoxic” value was 10.4%.
For C=C1C(=C/C=C2\CCC[C@]3(C)[C@@H]([C@H](C)/C=C/[C@@H](O)C4CC4)CC[C@@H]23)C[C@@H](O)C[C@@H]1O, the “viability change, negative = cytotoxic” value was -12.8% [at 42.5 µM].
With COC(=O)c1ccc(I)cc1S(=O)(=O)NC(=O)Nc1nc(C)nc(OC)n1 the “viability change, negative = cytotoxic” value was 12.3%.
In the case of Brc1c2ccccc2cc2ccccc12, the “viability change, negative = cytotoxic” value is reported as 8.17%.
For CC(=O)NO, the “viability change, negative = cytotoxic” value was 10.2% [at 42.5 µM].
In the case of CCCC(=O)Nc1ccc(O)c(C(C)=O)c1, the “viability change, negative = cytotoxic” value is reported as 2.92% [at 42.5 µM].
For CCCCC(=O)OCC(=O)[C@H]1[C@H](C)C[C@H]2[C@@H]3C[C@H](F)C4=CC(=O)C=C[C@]4(C)[C@@]3(F)[C@@H](O)C[C@@]21C, the “viability change, negative = cytotoxic” value was -0.713% [at 42.5 µM].
With Brc1c2ccccc2c(Br)c2ccccc12 the viability change, negative = cytotoxic was 3.16% [at 8.39 µM].
In the case of CC1(c2ccccc2)OC(C(=O)O)=CC1=O (stereo not given), the “viability change, negative = cytotoxic” value is reported as 2.39% [at 42.5 µM].
Work on CN(C)c1ccc(/C=C/c2ccc([N+](=O)[O-])cc2)cc1 yielded a viability change, negative = cytotoxic of 5.96% [at 8.39 µM].
In the case of Cc1cccc(Nc2ccccc2)c1, the “viability change, negative = cytotoxic” value is reported as 0.538%.
With CCCn1cnc2c1c(=O)n(CCCCC(C)=O)c(=O)n2C the “viability change, negative = cytotoxic” value was -9.26% [at 42.5 µM].
With CCCCCCc1ccc(-c2ccc(C#N)cc2)cc1 the “viability change, negative = cytotoxic” value was 3.78%.
For C#Cc1cccc(Nc2ncnc3cc(OCCOC)c(OCCOC)cc23)c1, the “viability change, negative = cytotoxic” value was -16.9% [at 42.5 µM].
With NCCCN1CCOCC1 the “viability change, negative = cytotoxic” value was 2.17%.
For C#CCN(C)CCCOc1ccc(Cl)cc1Cl, the “viability change, negative = cytotoxic” value was -4.74% [at 42.5 µM].
For CCCCCCCCCCCCN1CCCCCC1=O, the “viability change, negative = cytotoxic” value was 4.42%.
In the case of COc1cc(Cl)ccc1Oc1ccc(Cl)cc1Cl, the “viability change, negative = cytotoxic” value is reported as -2.83%.
In the case of C=CC(=O)OCCOCCOCCOCCOC(=O)C=C, the Potency is reported as 54.8 µM (active) and 60.6 µM (active).
In the case of Nc1ncn([C@H]2C[C@H](O)[C@@H](CO)O2)c(=O)n1, the “viability change, negative = cytotoxic” value is reported as 1.43% [at 42.5 µM].
For CCCCC(CC)COC(=O)CCCCCCCCC(=O)OCC(CC)CCCC (stereo not given), the “viability change, negative = cytotoxic” value was 0.266%.
With CCN(CC)c1ccc2c(-c3ccccc3C(=O)O)c3ccc(=[N+](CC)CC)cc-3oc2c1 the Potency was 7.7 µM (active).
With CCCCCCOC(=O)NC(=N)c1ccc(NCc2nc3cc(C(=O)N(CCC(=O)OCC)c4ccccn4)ccc3n2C)cc1 the “viability change, negative = cytotoxic” value was -19.2% [at 42.5 µM].
